Measurements reported in the supplement of paper PMC3334620.
The full ranking holds about 33,000 sequences; the median of “E-score (-0.5 to 0.5)” is about -0.012, and the highest 2% start at about 0.27. The sample as a whole holds a higher share of the highest values than the screen did.

biological target: T1, Vhr1 (UniProt P40522); assay: PBM E-score (8-mer binding enrichment) (E-score (-0.5 to 0.5)); higher = stronger / more preferred TF binding; conditions: protein concentration: 200 nM; construct: GST-full length
T1 sequence: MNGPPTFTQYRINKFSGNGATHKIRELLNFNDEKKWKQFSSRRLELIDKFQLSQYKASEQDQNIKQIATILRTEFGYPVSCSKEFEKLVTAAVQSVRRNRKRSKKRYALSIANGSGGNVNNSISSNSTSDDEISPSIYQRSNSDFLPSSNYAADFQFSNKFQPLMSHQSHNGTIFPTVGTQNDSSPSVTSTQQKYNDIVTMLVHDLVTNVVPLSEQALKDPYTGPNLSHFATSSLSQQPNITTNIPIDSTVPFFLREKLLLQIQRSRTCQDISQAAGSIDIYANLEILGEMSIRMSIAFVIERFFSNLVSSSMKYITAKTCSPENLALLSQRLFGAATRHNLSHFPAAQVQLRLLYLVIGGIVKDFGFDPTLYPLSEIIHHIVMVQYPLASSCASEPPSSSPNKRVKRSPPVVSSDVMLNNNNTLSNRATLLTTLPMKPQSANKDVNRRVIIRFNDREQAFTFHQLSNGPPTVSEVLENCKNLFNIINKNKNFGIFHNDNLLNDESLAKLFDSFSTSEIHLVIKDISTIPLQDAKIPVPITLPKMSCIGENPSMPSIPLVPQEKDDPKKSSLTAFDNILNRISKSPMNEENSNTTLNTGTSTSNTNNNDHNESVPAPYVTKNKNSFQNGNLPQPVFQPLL
Description: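 Universal 'all 10-mer' protein binding microarrays (Agilent AMADID 015681) probed with GST-tagged S. cerevisiae TFs (full-length or DBD) made by in vitro transcription/translation (PURExpress), about 100-200 nM. Bound TF was detected with fluorescent anti-GST. Each ungapped 8-mer (which stands for itself and its reverse complement) is scored by the PBM enrichment score (E-score), a modified Wilcoxon-Mann-Whitney statistic from -0.5 to +0.5, computed with the Universal PBM Analysis Suite. Scale: above 0.35 generally sequence-specific binding.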

Sequence | PBM E-score
ATGACCAC | 0.176
AGATCTTA | -0.0915
GCAGTGGC | 0.0117
TAATCATA | 0.314
CGTCAGCA | -0.11
GAAAGTTC | -0.349
ACCCCACC | 0.385
GATCATGA | 0.197
CAAATCAA | 0.0775
AAAATCAT | 0.151
CGTGATTC | 0.326
AAACCACG | -0.079
AACCCACG | 0.0933
ATCCCCGC | 0.129
CGACTAAC | 0.303
GAGTCGGC | 0.411
CAAGGGCC | -0.201
CACGGTGA | 0.106
GACTATGC | 0.233
GTCATGTA | 0.141
ATTGTTTC | 0.217
CCGGCCGG | 0.282
CATCATCG | 0.16
CCTCAGTA | -0.106
AGAGTCTC | 0.191

Sequence | PBM E-score
CCCCACCC | 0.36
CATGATTA | 0.369
GGTGAGGA | 0.00616
CGTTGCGA | 0.0286
ACCCTATG | 0.136
AATTGTGG | 0.00128
GTATTGGA | -0.184
AGAGTCGA | 0.157
GACCCACC | 0.224
AGTCGCTG | 0.216
CCATTCGC | 0.109
ACACACAG | 0.353
CACTCCTC | 0.183
ACTCATTG | 0.196
TAGGTTGA | 0.0773
TATTCAGA | 0.178
CCGTTACG | -0.0486
GAAACTTA | -0.0802
ACCCACTC | 0.282
CGGTCATA | -0.0676
GTAGGTAA | -0.114
CTCTCAAC | 0.00283
AGGGCTCG | -0.079
CACGGTGC | 0.0709
TCAGTCAA | 0.114

Sequence | PBM E-score
ACACTTAG | 0.00688
CCCAACCC | 0.118
CCACCAAA | 0.0455
CAGTCGCC | 0.147
AGTCGGCC | 0.278
CAAAATCC | 0.096
GAGTGTTA | 0.00822
GGTCACGA | 0.09
CACAATGG | 0.176
AGTCAGAG | 0.386
CACGACTA | 0.209
GCTTAGTA | -0.171
ACTCCACG | -0.104
CACCTACC | -0.125
TATATACA | 0.162
ATAGCATG | -0.034
TGGATCCA | -0.0454
GATACTGA | 0.159
AGTGAGTC | 0.466
CTCCGGAC | 0.0766
AGGAATCC | 0.119
CAATCCTG | 0.122
AGTCGCTC | 0.237
GTGATATA | 0.0452
AGAGCGAC | 0.0123

Sequence | PBM E-score
AATGACGA | -0.0492
ACGTCCAT | -0.123
GTCTGTAA | -0.0248
ACTACTAC | 0.232
ACGATAAT | 0.0207
CACTCAGA | 0.12
ATGATTCA | 0.443
GGCGAAGA | -0.152
ATGCTGTG | 0.116
GTGTGTGA | 0.298
AAGAGTCG | 0.281
ACAGGGAC | -0.138
AGACTAAA | 0.0442
CCGACTCA | 0.417
ACTACAAG | -0.00586
TATACTGA | 0.309
ACTACCAC | 0.175
GCAGCAAC | 0.126
AAGCTTTA | -0.237
ACGCTCCC | -0.108
CGGAACCG | 0.0495
CCGAGAGC | -0.0932
GATAATCC | -0.112
GTAATCAC | 0.198
CGGCGGGC | 0.221

Sequence | PBM E-score
AGTGAGTA | 0.192
TAGTCGAA | 0.0212
GAGTCGCC | 0.424
ATGACTGG | 0.298
CTGATGAC | 0.19
CGATGGGC | 0.297
CAGTGTGA | 0.285
GGCGCGAC | 0.275
AACCTCAG | -0.103
CAAGTGAC | -0.00136
GCTCCGAC | 0.0683
CAGACTCA | 0.27
CACTCAGC | 0.044
CACAGCCG | 0.281
AATCATGC | 0.304
CACACTCG | 0.224
ACAACCCC | -0.061
GACTCCAC | 0.346
GACTCACA | 0.44
GGGAGTCA | 0.47
AGGACTCC | 0.129
AATTTAGG | 0.0535
TACTCGGA | 0.126
CCTCACAA | 0.115
AGGGTTGC | -0.068

Sequence | PBM E-score
ATTACTCA | 0.29
AACCCACT | 0.246
AAGAATGG | -0.12
AGTAATCG | 0.141
GTAGTCCA | -0.0646
CGAGCTCC | -0.102
TAGAGTCA | 0.355
CTTTCAAC | -0.128
GATGATCC | 0.0747
GGATATGA | 0.289
CATGAGTC | 0.477
CGGTTGAC | -0.0106
ATGCATAG | 0.013
AGCTAAAG | -0.21
ACAAGTCA | 0.174
TCCCCCCA | -0.233
TACTATGA | 0.317
GATAGTAA | 0.0876
ACACACCT | 0.283
CCCCCTCG | -0.242
AAGAAACA | -0.161
GGTAGCGA | -0.0248
AATTCGCG | -0.02
ACGACTGA | 0.123
ACCGCCCC | 0.325

Sequence | PBM E-score
AACTGGGT | -0.041
GTATCATA | 0.288
CACGGCGG | 0.102
TAGTCAGA | 0.258
CATTCACC | 0.0887
ATCTTAGG | -0.132
CACTCACG | 0.238
AAAGATGC | -0.193
ATCCATCG | 0.0134
AGGAGTGG | 0.0494
AGTCCACT | -0.158
CGAGAGCG | -0.118
GCTCATCC | 0.0555
AGACTCTC | 0.0937
GTGACTAA | 0.428
GGCAGTCA | 0.345
GACTCAGC | 0.404
TAAAGGCA | -0.226
AGGAATCG | 0.0478
GCAGCTCA | -0.254
ATGATGAG | 0.196
GGGATGAC | 0.323
